This is part of a sample that, as a whole, favours compounds with a hit. Of some 79,000 tested, about 15% had one in any assay. Rule as the data show it: active = growth inhibition above about 70%; inactive = the rest.
Key:
[1] = NCI Yeast Anticancer Drug Screen. Data for the rad50 strain (AID 155);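 also: 0% = growth of vehicle-only cultures of the same strain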; conditions: S. cerevisiae rad50 strain growth inhibition; at 50.0 µM; active compounds read high
Outline: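 Vehicle-treated cultures provide the reference for the growth inhibition reported for compound-exposed, repair-deficient yeast.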

[2] = NCI Yeast Anticancer Drug Screen. Data for the mec2-1 strain (AID 157); conditions: S. cerevisiae mec2-1 strain, at 50.0 µM, active compounds read high
Outline: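 Mutant yeast (mec2-1) grown with compound; growth inhibition relative to vehicle control reported.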

[3] = NCI Yeast Anticancer Drug Screen. Data for the mlh1 rad18 strain (AID 175); conditions: S. cerevisiae mlh1 rad18 strain growth inhibition; at 50.0 µM; active compounds read high
Outline: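 Genetically defined yeast (DNA repair-deficient) exposed to compounds; growth inhibition determined relative to vehicle.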

Measured: growth inhibition

COc1ccc(C(CCl)(CCl)c2ccc(OC)c(N)c2)cc1N
inactive: [1] 12.3% | [2] 14% | [3] 28.6%

OCNC(=S)c1c(Cl)cccc1Cl
inactive: [1] -4.25% | [2] -18.1% | [3] -6.6%

Clc1nc(Oc2ccccc2)nc(-c2cn(-c3ccccc3)c3ccccc23)n1
inactive: [1] 2.05% | [2] -12.6% | [3] -6.35%

CC1=NN(c2ccccc2)C(=O)/C1=C\c1ccc(N(CCC#N)CCC#N)cc1
inactive: [1] 6.85% | [2] -4.95% | [3] 21.9%

COc1cc(/C=N/N2C(=O)c3ccccc3C2=O)ccc1O
inactive: [1] 26.8% | [2] 8.1% | [3] 25.9%

CC1(C)OC(=O)C(=Cc2c(Cl)cccc2Cl)C(=O)O1
inactive: [1] 0.05% | [2] 7.85% | [3] -7.3%

CCCCCCCCCC(O)CCCCC (stereo not drawn)
inactive: [1] -1.85% | [2] -21.2% | [3] 15.3%

CCCCCCCCOC(=O)C(=O)C(C#N)c1ccccc1 (stereo not drawn)
inactive: [1] 6.95% | [2] 6.3% | [3] 10.2%

COc1cc(/C=C(/C#N)C(N)=O)ccc1O
inactive: [1] -1.7% | [2] -35% | [3] -54.9%

CCCCCCC(=O)CCCCCCCCCCCCC(=O)OC
inactive: [1] 2.3% | [2] -1.65% | [3] 12.7%

O=[N+]([O-])c1ccc2nc3c(nc2c1)-c1cccc2cccc-3c12
inactive: [1] 2.15% | [2] -15.9% | [3] 12.3%

— PubChem BioAssay (NCI)
